# Only some compounds are listed: those with a hit (about 2.4% of all), similar ones and a draw of the others.
# ALOX15 inhib: 15-hLO (ALOX15) enzyme inhibition; P16050; purified 15hLO-1, xylenol orange hydroperoxide absorbance; Potency, µM (titrated, usually from 57.1 µM), without a hit: at the highest dose activity change, negative = inhibition, usual class: inhibitors; hit rate 1.4% among 74,000; AID 887; note: potency is the fitted concentration of half-maximal effect; % is set by controls: 0 for no effect and ±100 for the full control effect; nearly all actives have a fitted effect of over 55% in size
# Target sequence (P16050 whole entry, looked up): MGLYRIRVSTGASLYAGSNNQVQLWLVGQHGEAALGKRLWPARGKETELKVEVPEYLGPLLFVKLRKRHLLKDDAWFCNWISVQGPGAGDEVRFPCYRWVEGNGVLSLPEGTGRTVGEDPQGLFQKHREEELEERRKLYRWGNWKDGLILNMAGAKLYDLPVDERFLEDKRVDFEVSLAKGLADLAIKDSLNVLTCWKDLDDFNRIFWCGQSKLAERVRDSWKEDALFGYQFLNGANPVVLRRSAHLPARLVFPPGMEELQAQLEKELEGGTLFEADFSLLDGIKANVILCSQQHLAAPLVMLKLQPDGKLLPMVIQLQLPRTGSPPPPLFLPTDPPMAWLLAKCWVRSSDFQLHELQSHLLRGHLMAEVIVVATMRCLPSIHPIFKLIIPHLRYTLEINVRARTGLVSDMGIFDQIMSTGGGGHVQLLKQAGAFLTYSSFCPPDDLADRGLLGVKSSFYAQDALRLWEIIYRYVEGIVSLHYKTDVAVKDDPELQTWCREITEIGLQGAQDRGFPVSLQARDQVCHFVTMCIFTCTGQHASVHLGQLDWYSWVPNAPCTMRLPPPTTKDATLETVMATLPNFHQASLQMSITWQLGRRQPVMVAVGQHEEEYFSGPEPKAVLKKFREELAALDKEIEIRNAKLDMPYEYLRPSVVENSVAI
#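 40 nM 15hLO-1 + cpd, 15 min RT; start w/ 50 uM AA (final), 6 min RT; stop/detect w/ 200 uM XO + 300 uM Fe(II) in 50 mM H2SO4, 30 min; A573/A405. Buffer 25 mM Hepes pH 7.5, 0.01% Triton X-100. No-enzyme wells as negative control.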
# Pol III holo inh: DNA polymerase III holoenzyme inhibition | reconstituted DNA polymerase III holoenzyme replication, biochemical | AID 603 | Potency, µM (top dose mostly 57.1 µM), inactives show at the top dose activity change, negative = inhibition | hit rate 0.25% among 71,000; note: potency is the fitted concentration of half-maximal effect; % is set by controls: 0 for no effect and ±100 for the full control effect
#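 Reconstituted *E. coli* holoenzyme (0.35 nM Pol III, 1 nM beta, 154 nM SSB, 2 nM primase) was preincubated with compound for 15 min at RT. Synthesis on 1.4 nM ssM13Gori ran 35 min, then was stopped with PicoGreen/EDTA and read as dsDNA fluorescence.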
# BRCT PPI red: disrupts BRCA1 BRCT binding to phosphoprotein, red fluorophore readout; BRCT-phosphopeptide binding, red fluorescence polarization; Potency, µM (titrated, usually from 76.9 µM), without a hit: top-dose activity change, negative = inhibition, hits mostly inhibitors; hit rate 0.03% among 75,000; note: % is set by controls: 0 for no effect and ±100 for the full control effect
#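 Fluorescence polarization: 100 nM His-tagged BRCA1 BRCT with 100 nM TAMRA-labelled phospho-BACH1 decapeptide, phosphate buffer pH 7.3 with 150 mM NaCl, DTT, 0.01% Tween 20; 12 min RT. Binding inhibition seen as FP decrease.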
# ERK AVP block: blocks ERK signaling stimulated by vasopressin | hit rate 0.99% among 72,000 | HEK293-V1b, vasopressin-stimulated pERK AlphaScreen | Potency, µM (titrated, usually from 57.5 µM), without a hit: top-dose activity, negative = inhibition, hits mostly inhibitors; note: potency is the fitted concentration of half-maximal effect; % is set by controls: 0 for no effect and ±100 for the full control effect; nearly all actives have a fitted effect of over 55% in size
#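 HEK293 cells stably expressing V1b receptor, preincubated 30 min at 37 °C with compound, then stimulated 5 min with 25 nM vasopressin. Phospho-ERK by AlphaScreen SureFire after 5 h RT; normalized to DMSO and vasopressin; AC50 by Hill fit.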
# BRCT PPI green: blocks human BRCA1 BRCT binding to phosphopeptide, green readout | hit rate 0.05% among 75,000 | BRCA1 BRCT-phosphopeptide binding, green fluorescence polarization | Potency, µM (titrated, usually from 76.9 µM), without a hit: at the highest dose activity change, negative = inhibition, actives largely listed as inhibitors;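 note: potency is the fitted concentration of half-maximal effect; plate controls were peptide without protein for full effect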
#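 Fluorescence polarization: His-tagged BRCT (~35 kDa BRCA1 C-terminus, 250 nM) bound to 100 nM fluorescein-labeled phosphorylated 10-aa BACH1 peptide, pH 7.3 phosphate buffer with DTT and Tween 20. Compounds incubated 12 min at room temperature; inhibition read as lowered polarization.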
# YjeE inh: inhibitors of E. coli YjeE (TsaE) | Potency, µM | purified YjeE enzyme, qHTS inhibition assay | hit rate 0.05% among 71,000
#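 Fluorescence polarization of a BODIPY Texas Red–ADP probe (2 uM) bound to purified YjeE (10 uM) was read after 15 min room-temperature incubation with compounds. Loss of polarization marks inhibitors; ADP serves as titrated control.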
# * marks the source's active call; other numbers are inactive results; i = inactive; ? = inconclusive; / = no result given; [ ] = remark or other dose. Calls come from the whole dose curve; as a rule, active = well fitted curve in the direction sought with a large enough effect; inconclusive = small, poorly fitted or top-dose-only effect, or another doubt; inactive = no such curve, though single readings can be large; an effect the other way counts as inactive or inconclusive.
SMILES,ALOX15 inhib,Pol III holo inh,BRCT PPI red,ERK AVP block,BRCT PPI green,YjeE inh
O=c1oc2c(CN3CCCCCC3)c(O)ccc2cc1-c1nc2ccccc2[nH]1,-15.9%,93.8%,2.0%,4.6%,31.6µM*,i
NC(=O)c1ncn([C@@H]2O[C@@H](CO)[C@@H](O)[C@H]2O)c1O,7.1%,-7.9%,0.9%,0.1%,-2.6%,i
COc1ccc(CCNC(=O)c2ccc3nc(-c4ccco4)c(-c4ccco4)nc3c2)cc1OC,7.94µM*,0.8%,-0.6%,20µM*,-1.7%,i
c1ccc(-c2nn3c(Cn4cnc5ccccc54)nnc3s2)cc1,?,-7.0%,-2.2%,?,5.7%,i
COc1ccc(Oc2ncc3ncc(=O)n(Cc4cccc(OC)c4)c3n2)cc1,0.7%,-13.0%,0.5%,8.8%,-1.5%,i
C#CCCCO/N=C1/C[C@@H](O)[C@@H](O)[C@@H]2[C@@H]3C(=O)N([C@@H](C)c4ccccc4)C(=O)[C@H]3CC[C@H]12,6.5%[11.4 µM],/,-1.2%[15.4 µM],0.7%[11.5 µM],-0.1%[15.4 µM],/
CC(C)P(=O)(Cc1cccc(C#N)c1)C(C)C,6.7%,-9.3%,0.7%,2.8%,-0.3%,i
CNc1nc(-c2ccc3c(c2)OCO3)nc2ccccc12,3.1%,-1.7%,0.6%,?,2.8%,i
CCn1c(CSc2nnc(-c3cccnc3)n2-c2ccccc2C)nc2cc(C(=O)O)ccc21,-20.8%,-1.5%,25.1µM*,-14.6%,-0.3%,79.4µM*
COc1ccc2[nH]cc(CCNc3ncncc3-c3ccc4c(c3)OCO4)c2c1,-2.2%,1.2%,-1.3%,?,-1.2%,i
c1ccc(CNc2nc(-c3ccc4c(c3)OCO4)nc3ccccc23)cc1,-11.9%,1.5%,1.8%,20µM*,-1.9%,i
COc1ccc(C(=O)Nc2cccc(C)c2)cc1S(=O)(=O)N1CCOCC1,-2.3%,-0.2%,0.9%,1.5%,1.7%,i
Cn1c(COc2ccc(Cl)cc2)nnc1SCc1ncc(-c2ccccc2)o1,-3.5%,-2.5%,0.3%,-10.7%,0.8%,i
Cc1ccc(NC(=O)Nc2cccs2)cc1,25.1µM*,/,-1.6%,/,0.1%,/
CCc1ccc(C(=O)CSC2=C(C#N)C(c3ccco3)C(C(C)=O)=C(C)N2)cc1 (centres undefined),10µM*,-6.0%,1.1%,-4.8%,6.3%,i
CCc1cc2c(CN3CCN(CCO)CC3)cc(=O)oc2cc1O,3.2%,-2.3%,0.3%,-11.9%,-3.1%,i
CCCCOC(=O)c1[nH]c2c(c1C)C(=O)CC(c1cc(OC)c(OC)c(OC)c1)C2 (centres undefined),-10.1%,3.5%,-0.1%,25.1µM*,0.6%,i
C[N+](C)(C)/N=C\c1ccc(O)c(O)c1,-5.4%[11.4 µM],-1.2%[11.4 µM],-1.1%[15.4 µM],-1.2%[11.5 µM],-1.2%[15.4 µM],i
O=C(c1cc(-c2ccco2)on1)N1CCc2ccccc2C1,15.8µM*,-0.2%,0.4%,28.3%,2.6%,i
CC(C)CN1CC[C@@]2(CCCN(C(=O)c3cnccn3)C2)C1,-4.3%,-4.3%,-0.5%,1.2%,-2.8%,i
Cc1c2oc3c(C)ccc(C(=O)N[C@@H]4C(=O)N[C@H](C(C)C)C(=O)N5CCC[C@H]5C(=O)N(C)CC(=O)N(C)[C@@H](C(C)C)C(=O)O[C@@H]4C)c3nc-2c(C(=O)N[C@@H]2C(=O)N[C@H](C(C)C)C(=O)N3CCC[C@H]3C(=O)N(C)CC(=O)N(C)[C@@H](C(C)C)C(=O)O[C@@H]2C)c(N)c1=O,12.6µM*,0.02µM*,-4.6%,-9.6%,-0.3%,i
CCc1ccc(C2CC(c3ccccc3)n3ncnc3N2)cc1 (centres undefined),44.4%,-3.9%,-0.9%,31.6µM*,0.5%,i
CCOC(=O)c1ccc(CC(=O)c2oc3cc(O)ccc3c2C)o1,20µM*,2.3%,1.0%,1.1%,1.7%,i
CC(=O)C1=C(C)NC(SCC(=O)c2ccc(F)cc2)=C(C#N)C1c1ccco1 (centres undefined),20µM*,4.6%,-2.1%,-3.8%,4.0%,i
CCOC(=O)c1oc2cc(O)ccc2c(=O)c1-c1csc(C)n1,1.9%,-3.1%,-0.4%,12.2%,-3.1%,i
COc1ccc2[nH]cc(CCNc3cc(-c4cccnc4)ncn3)c2c1,20µM*,-3.1%,-2.0%,-13.9%,-3.3%,i
CN(C)/C=C1\C(=O)c2ccc(N(C)C)nc2CC1c1ccccc1 (centres undefined),5.01µM*,-4.3%,-0.7%,13.3%,12.2%,i
